Molecules are shown by their SMILES. Out of some 190,000 compounds screened, about 3,500 (1.8%) were called active. The sample holds actives, similar compounds and a random draw of the others, so the mix is not that of the screen.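 The calls were made as follows: active = inhibition above a set limit, 3 SD over mean compound inhibition (cut at about 8.4% in these data); inactive = the rest.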

This test can be described thus: RAM signaling blockers in budding yeast – dse1pr::URA3 reporter, 5-FOA selection, primary screen (AID 868).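 Also: 0% = DMSO-only wells with no growth and 100% = 10 µM 1-NA-PP1 full growth; inhibition rescues growth on 5-FOA so higher OD means more RAM inhibition.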 The settings on record: S. cerevisiae dse1pr::URA3 reporter, 5-FOA growth OD615, 2 d; at 50 µM; active compounds read high; analog-sensitive cbk1-as2 kinase mutant strain.
For the molecule `O=C(NC(=S)Nc1ccc(S(=O)(=O)N2CCOCC2)cc1)c1ccccc1[N+](=O)[O-]`, the inhibition – broadly, the change of the read-out against control, counted positive when it falls – was 3.57% (inactive).

For `Cc1ccccc1Nc1nc(N)nc(CSc2ccccc2)n1`, the inhibition was -0.26% (inactive).

With `Cc1cc(C)cc(NC(=O)CSc2ccccc2)c1`, the inhibition was 1.47% (inactive).

With `CCOc1ccccc1NC(=O)CCc1ccc(C)o1`, the inhibition is 1.75% (inactive).

For `COCCNC(=O)C(c1ccc(O)cc1)N(C(=O)CCC(=O)Nc1nccs1)c1ccc(C)cc1` (configuration not stated), the inhibition was 0.98% (inactive).

For `CC(/C=N/NC(=O)c1ccncc1)=C\c1ccco1`, the inhibition is 1.91% (inactive).

Consider `COc1ccccc1Cn1c(=S)[nH]c2cc(C(=O)N3CCN(C)CC3)ccc2c1=O`, for which the inhibition is 2.83% (inactive).

`CCC(C)(C)c1ccc(Oc2ccc(NC(=O)COC(=O)C3=COCCO3)cc2)cc1`: the inhibition is 12.6% (active).

On to `COc1cccc(NC(=O)CC2C(=O)NCCN2C(=S)Nc2ccc(F)cc2)c1` (configuration not stated), for which the inhibition was 4.21% (inactive).

Consider `COc1ccc(C(=O)NNS(=O)(=O)c2ccc(C)cc2)cc1`, for which the inhibition was 1.12% (inactive).

Turning to `CC(NC(=O)COC(=O)C1CCN(S(=O)(=O)c2ccccc2C(F)(F)F)CC1)c1ccccc1` (configuration not stated), the inhibition is 8.48% (active).

In the case of `CCCCN(C)c1ccc([N+](=O)[O-])cc1`, the inhibition is -1.26% (inactive).

Take `CCC1(C)Cc2c(sc3nc(SC)nc(N)c23)CO1` (configuration not stated): the inhibition is 1.97% (inactive).

`CC(=O)C1C(c2ccc(Cl)cc2)c2c(n[nH]c2C)CC1(C)O` (configuration not stated): the inhibition was -0.49% (inactive).

Turning to `CCOC(=O)c1c(NC(=O)c2ccc(Br)o2)sc2c1CCCC2`, the inhibition is 3.28% (inactive).

For `N#C/C(=C(/O)COc1cccc2ccccc12)c1nc2ccccc2[nH]1`, the inhibition was 2.62% (inactive).

For the molecule `Cc1ccc(C(=O)NC(=S)Nc2ccc(N3CCOCC3)cc2)cc1`, the inhibition is 0.79% (inactive).

`CCN(CC(=O)NC(=O)NCc1ccccc1)Cc1nc2ccccc2c(=O)[nH]1`: the inhibition is 0.8% (inactive).

Consider `COCCCNc1nc2c(-c3cccc(C(F)(F)F)c3)nnn2c2ccccc12`, for which the inhibition was 4.26% (inactive).

Take `CCOCCCNC(=O)C(NC(=O)c1ccccc1O)c1ccccc1` (configuration not stated): the inhibition is 0% (inactive).

With `COc1ccc([N+](=O)[O-])cc1NC(=O)CC1SC(=Nc2cccc(C)c2C)N(/N=C(\C)c2ccc(C)cc2)C1=O` (configuration not stated), the inhibition was 9.07% (active).

Turning to `O=c1oc2ccccc2cc1-c1csc(Nc2ccc(O)cc2)n1`, the inhibition is 11.1% (active).

With `CCOC(=O)Cc1csc(SCC(=O)NC(C)C23CC4CC(CC(C4)C2)C3)n1` (configuration not stated), the inhibition is 0.91% (inactive).

For the molecule `COc1ccc(C2=CC(c3cccc(OC)c3)n3nnnc3N2)cc1` (configuration not stated), the inhibition is 5.23% (inactive).

In the case of `O=C(O)C1CC=C(Cl)CC1C(=O)NCc1ccccc1` (configuration not stated), the inhibition was 1.08% (inactive).

With `COC(=O)N/N=C/c1ccc(-c2ccc(Cl)c(Cl)c2)o1`, the inhibition was 1.74% (inactive).

In the case of `COCC(C)n1c(C)cc(C(=O)COc2ccc(C)nc2[N+](=O)[O-])c1C` (configuration not stated), the inhibition is 1.49% (inactive).

Turning to `CC(C)(C)C(=O)N(Cc1ccccc1)c1ccccn1`, the inhibition is -0.12% (inactive).

For `CN(C)S(=O)(=O)c1cccc(NC(=O)COC(=O)C2(c3ccccc3F)CCCC2)c1`, the inhibition is 15.4% (active).

In the case of `O=C(COc1ccc(NC(=O)c2ccccc2[N+](=O)[O-])cc1)c1ccc(F)cc1`, the inhibition was 6.75% (inactive).

With `O=C(c1ccc(Cl)c([N+](=O)[O-])c1)N1CCN(c2ccccc2)CC1`, the inhibition is -1.05% (inactive).

With `Cc1cccc(C(=O)N2CCC(c3nc4ccccc4s3)CC2)c1`, the inhibition was 0.14% (inactive).

In the case of `Cc1ccc(COc2ccc(/C=N/NC(=O)CN3CCCCC3)cc2)cc1`, the inhibition was 0.5% (inactive).

Take `Oc1c(Cl)cc(Cl)c(Cl)c1Cc1c(O)c(Cl)cc(Cl)c1Cl`: the inhibition is 12% (active).

Take `Cn1cc(/C=C/C(=O)N2CCCC(C(=O)c3ccc(C(F)(F)F)cc3)C2)cn1` (configuration not stated): the inhibition is -1.92% (inactive).

As for `O=C(NN1C(=O)C2C3C=CC(O3)C2C1=O)c1ccncc1` (configuration not stated), the inhibition was 2.74% (inactive).

Consider `COc1ccc(/C(C)=N/NC(=O)CCC(=O)Nc2ccc(Cl)cc2Cl)c(OC)c1`, for which the inhibition is 0.4% (inactive).

As to `O=C(CSc1nc2ccccc2o1)N1c2ccccc2Sc2ccc(Cl)cc21`, the inhibition was 3.58% (inactive).

As to `COc1cccc(CN2CCNC(=O)C2CC(=O)N(C)CCc2ccccn2)c1` (configuration not stated), the inhibition was 0.39% (inactive).

For the molecule `CCn1c(Cc2ccccc2)nnc1SCC(=O)Nc1ccccc1`, the inhibition was 1.42% (inactive).

For the molecule `O=C(CCS(=O)(=O)Cc1ccccc1)Nc1ccc2c(c1)OCCO2`, the inhibition is 3.16% (inactive).

For the molecule `O=C(NCc1ccco1)c1nc(-c2ccccc2)n(-c2ccccc2)n1`, the inhibition is 0.66% (inactive).

On to `CC(=O)Nc1ccc(S(=O)(=O)Nc2ccc(-c3ccc4nnc(C)n4n3)cc2)cc1`, for which the inhibition was 1.24% (inactive).

As to `CCN(CC)c1nc(-c2ccccc2)cc(C(F)(F)F)c1C#N`, the inhibition is 10.8% (active).

For `CCCCS(=O)c1snnc1C` (configuration not stated), the inhibition is -0.12% (inactive).

Take `CCN(CC)CCNC(=O)c1sc2ncn(CC(=O)Nc3ccc(C)c(Cl)c3)c(=O)c2c1C`: the inhibition was 0.37% (inactive).

`C=CCOc1c(CNn2cn[nH]c2=S)cccc1OC`: the inhibition is 0.75% (inactive).

For `O=C(CSc1nc(O)c(Cc2ccccc2)c(=O)[nH]1)Nc1nc2c(s1)CCCC2`, the inhibition was 2.38% (inactive).

`C/C(N)=C(/C#N)C(=O)COC(=O)CNS(=O)(=O)c1ccc(C)cc1`: the inhibition was -0.96% (inactive).

`Fc1ccc(CSc2nnc(-c3cc4c(s3)-c3ccccc3CC4)o2)cc1`: the inhibition is 22.2% (active).

Take `COc1cccc(C2CC(c3ccccc3)=NN2S(=O)(=O)c2ccccc2)c1OC` (configuration not stated): the inhibition was 2.56% (inactive).

As for `CCc1ccc(C(=O)OCC(=O)Nc2cccc(S(=O)(=O)NC3=NCCCCC3)c2)cc1`, the inhibition was 0.26% (inactive).

Consider `CC1=C(C(=O)Nc2ccccc2)C(c2ccco2)C(C#N)=C(SCC(N)=O)N1` (configuration not stated), for which the inhibition is -0.14% (inactive).

In the case of `COc1ccc(CCN2C(=O)c3[nH]nc(-c4ccccc4O)c3C2c2ccc(C)cc2)cc1OC` (configuration not stated), the inhibition was 1.8% (inactive).

As to `CCN=C1S/C(=C\c2cc(Br)ccc2OCC(=O)OCC)C(=O)N1CC`, the inhibition is 11.5% (active).

Regarding `O=C(CCCN1C(=O)/C(=C/c2ccccc2)SC1=S)Nc1ccc(O)cc1`, the inhibition was 0.63% (inactive).

Take `COc1cc(C)c(S(=O)(=O)N2CCOCC2)c(C)c1C`: the inhibition was 0.98% (inactive).

Consider `CC(=O)c1ccc(S(=O)(=O)Nc2ccc(C(=O)NCC(c3ccccc3)N(C)C)cc2)cc1` (configuration not stated), for which the inhibition was 1.76% (inactive).

`COC(=O)CSc1nc2c(c(C3CC=CCC3)c1C#N)CCC2` (configuration not stated): the inhibition was 8.53% (active).

Consider `COc1ccc(C)cc1NC(=O)C(Sc1ccccc1)c1ccccc1` (configuration not stated), for which the inhibition was 12% (active).

Take `O=C(OCc1ccc(Br)cc1)c1cccc(-c2nnc(-c3ccccc3)o2)c1`: the inhibition is 12% (active).

Take `O=C(CSCC(=O)Nc1cccc([N+](=O)[O-])c1)Nc1ccccc1`: the inhibition is 0.64% (inactive).

The record behind these values is PubChem BioAssay AID868 (SRMLSC, 2007).
